For 33 compounds, inhibition results are on record in PubChem BioAssay AID624167 (Sanford-Burnham Center for Chemical Genomics, 2012).

The assay in a line: inhibition of PEG-3 promoter-driven reporter – cell-based, HeLa, luciferase, CREF/GAPDH counter-screen panel, dose response (AID 624167). Particulars: CREF/GAPDH counter-screens; run 2, dose range 1, at 100 µM (top of the series).
On to `CCc1ccc(/C=C2\SC(=S)N(CCCC(=O)Nc3ccccn3)C2=O)cc1`, for which the inhibition is 25.6%.
For the compound `CS(=O)(=O)Nc1cccc(NC(=O)C2Cc3c(-c4ccccc4)ccnc3O2)c1` (stereo not drawn), the inhibition was 54.2%.
Next, `CCOC(=O)c1c(SCCN2CCCCC2)n(-c2ccccc2)c(=S)n(-c2ccccc2)c1=O`: 98%; `C=CCc1cccc(/C=N/NC(=O)C(C)Nc2cccc(C)c2)c1O` (stereo not drawn): 5.69%; `CCCC(=O)NC(c1ccc(N(C)C)cc1)c1ccc2cccnc2c1O` (stereo not drawn): 27.1%.
The same measure for `Cc1ccc(/C=C2\SC(=S)N(CCCC(=O)Nc3ccccn3)C2=O)cc1`: 76.5%; for `CCc1ccc(/C=C2\SC(=S)N(CCCC(=O)NC3=NCCS3)C2=O)cc1`: 72.9%; for `O=C(Nc1ccc(Cc2ccncc2)cc1)c1ccc([N+](=O)[O-])o1`: 95.3%.
Take `COc1cc(/C=C2\SC(=Nc3ccccc3OC)NC2=O)ccc1O`: the inhibition stood at 39.3%.
`COc1ccc(C(NC(=O)C(C)C)c2ccc3cccnc3c2O)cc1` (stereo not drawn) had an inhibition of 40.9%.
The same measure for `COc1ccccc1Nc1nc(-c2sc(NC(=O)c3ccco3)nc2C)cs1`: 19.4%.
Next, `CC(=O)c1cccc(-c2ccnc3c2CC(C(=O)Nc2cccc(NS(C)(=O)=O)c2)O3)c1` (stereo not drawn): 52%; `O=c1c2ccccc2sc2nc(CCl)nn12`: 99.3%; `O=C(N/N=C/c1ccc(Cl)c([N+](=O)[O-])c1)c1cc(-c2ccc3c4c(cccc24)CC3)n[nH]1`: 98.4%.
Next, `COc1ccc(NC(=O)c2cc(-c3ccccn3)nc3ccccc23)cc1S(=O)(=O)N(C)C`: 60.4%; `COc1cccc(OC)c1C(=O)Nc1cc(C)nn1-c1nc2ccccc2[nH]1`: 54.4%.
As to `CCCC(=O)NC(c1ccc(OC)cc1)c1ccc2cccnc2c1O` (stereo not drawn), the inhibition was 69%.
Next, `Cc1ccc(C)c(S(=O)(=O)N2CCN(c3ncnc4sccc34)CC2)c1`: 61.2%.
The same measure for `COc1ccc(C(NC(C)=O)c2ccc3cccnc3c2O)c(OC)c1` (stereo not drawn): 0.125%; for `COc1ccc2c(c1)c(=Cc1ccc(N(C)C)cc1)c1cc(-c3ccccc3)[n+](C)n12`: 99.9%; for `Cc1ccc(/C=C2\SC(=S)N(CCCC(=O)NNC(=O)c3ccccc3O)C2=O)cc1`: 69.2%.
The same measure for `CCCCCCCNC(=O)C1(CC2CC(c3cccc(Br)c3)=NO2)CCNCC1` (stereo not drawn): 99.3%.
In turn, `O=C(CCl)N1c2ccccc2Sc2ccc3ccccc3c21` had an inhibition of 100%.
Next, `O=C(Nc1ccccc1C(=O)Nc1nnc(C(F)(F)F)s1)c1ccccc1`: 60.9%; `COc1ccc(Nc2ncnc3ccc(Br)cc23)c(OC)c1`: 93.7%; `O=[N+]([O-])c1nn(-c2ccc3c(c2)OCCO3)n(O)c1=Nc1ccc(Cl)cc1`: 80.8%.
Next, `O=C(CCSc1nc2ccccc2s1)N/N=C/c1c(O)ccc2ccccc12`: 0.467%; `COc1cc(Nc2c3ccccc3nc3ccccc23)cc(OC)c1OC`: 100%; `CC(=O)c1ccc(-c2cnc3c(NC=O)cc(-c4ccccc4Oc4ccccc4)cn23)cc1`: 40%.
The same measure for `O=C(COc1ccc2c(c1)CCC2)Nc1ccccn1`: 94.9%; for `COC(=O)C1C=CC(OC2OC(COC(C)=O)C(OC(C)=O)C(OC(C)=O)C2OC(C)=O)n2c(=O)n(-c3ccccc3)c(=O)n21` (stereo not drawn): 84.2%.
For `CCC(C)Cn1c(O)cc2nn(-c3nc4ccccc4s3)c(=O)c-2c1C` (stereo not drawn), the inhibition came to 95.7%.
Next, `NS(=O)(=O)c1ccc(CCNc2nn3c(-c4ccc(F)c(Cl)c4)cnc3s2)cc1`: 75.5%.

As usually defined, the inhibition is the drop in the measured response relative to a control, in per cent. Read a low inhibition as a weak effect.
